In the supplement of paper PMC12636033:
± gives the standard deviation of the averaged measurements. In all, about 33,000 sequences were measured (“E-score (rank enrichment, -0.5 to 0.5)”: median about -0.0043, highest 2% from about 0.24 on). The full list was thinned out, with the highest values kept by preference.

system: 2Sp-muMax20 (muMax20 with two 2,6-bis(methyl)pyridine Cys staples); experiment: PBM 8-mer E-score (E-score (rank enrichment, -0.5 to 0.5)); higher = stronger preferential binding
Method: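 Protein binding microarray (universal PBM chip covering all 10-mers in fixed probe flanks) with chemically synthesized human Max(13-93) bHLH-LZ analogs (not full-length Max) bearing noncanonical residues (hArg, Tha, Aib, Nle at 65) and aromatic Cys staples. Read-out per 8-mer (and its reverse complement): E-score (rank-based enrichment, -0.5 to 0.5) and Z-score of median probe intensity.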

Sequence | PBM 8-mer E-score
AAACAATA | 0.101 ± 0.046
CACATATC | 0.223 ± 0.019
CATGTTGC | 0.1 ± 0.094
GTACTGAA | 0.149 ± 0.041
CGTCCGCA | -0.0773 ± 0.074
GATGCCCC | -0.0212 ± 0.099
AGTGGGGG | -0.0461 ± 0.0062
ATAGAATA | 0.171 ± 0.011
AGCCTTGG | 0.0479 ± 0.022
CTGTAAAA | 0.102 ± 0.0073
CTCTTGGA | -0.112 ± 0.014
ACTTGATG | 0.0152 ± 0.0016
CAGGCATA | 0.0998 ± 0.023
TCGCGCGA | 0.265 ± 0.11
ATCCCCAC | 0.247 ± 0.038
GCTAAACA | -0.106 ± 0.062
ATATTCAA | 0.157 ± 0.012
ACGGGGCG | 0.0718 ± 0.047
GTAACAAC | 0.00768 ± 0.059
GCCACCCC | -0.0325 ± 0.055
GTCCACCA | -0.0165 ± 0.0032
ATATGATA | 0.2602 ± 0.0017
GACATCTC | -0.202 ± 0.052

Sequence | PBM 8-mer E-score
AAAAAGCC | 0.0819 ± 0.062
AATGCAAC | 0.136 ± 0.035
AATTTTCA | 0.146 ± 0.05
CATAATGG | 0.153 ± 0.026
AATAATGA | 0.238 ± 0.017
GTAGAGAA | -0.00059 ± 0.14
CACCTCCG | -0.0614 ± 0.051
TCGATACA | 0.197 ± 0.0083
ATGATACA | 0.274 ± 0.042
TACAATAA | 0.321 ± 0.051
GCGTGGTA | 0.237 ± 0.045
ATGTAATC | 0.236 ± 0.023
AAATGTAC | 0.296 ± 0.052
CAGTCATG | 0.0672 ± 0.14
ATACAGCG | -0.089 ± 0.017
ATATCAGA | 0.0984 ± 0.019
AACGTCTG | -0.086 ± 0.17
CTACCGGA | -0.147 ± 0.0082
AGACCGCG | 0.0661 ± 0.0043
ATAACACG | 0.269 ± 0.011
AGATGGGC | -0.0126 ± 0.1
GATAATGA | 0.00488 ± 0.095
GGATGACA | -0.0339 ± 0.094

Sequence | PBM 8-mer E-score
AGGGCTCG | -0.212 ± 0.027
GCCGAAGA | -0.0625 ± 0.053
CGTGACCA | 0.1 ± 0.098
TCGTACAA | 0.1 ± 0.042
GTTTACGA | 0.242 ± 0.027
GCCATCAA | 0.193 ± 0.0031
CGCCGCCC | 0.00789 ± 0.052
ATTGCGCA | 0.124 ± 0.033
ATCTGACA | -0.0699 ± 0.061
ACTATAAA | 0.115 ± 0.014
ACCCCTAG | 0.0238 ± 0.027
CGACGAGA | -0.147 ± 0.078
CCTGGATA | -0.0904 ± 0.0036
AAATTATC | 0.199 ± 0.084
AAGGCCTT | 0.293 ± 0.052
TTAACTAA | 0.248 ± 0.0099
ACCCAGCA | -0.107 ± 0.015
ATATATCG | 0.0892 ± 0.031
ATAGCATG | 0.258 ± 0.037
AGATCTTG | 0.152 ± 0.051
GCAACGTA | -0.119 ± 0.038
GAACGCAC | -0.0274 ± 0.025
CCAGAGCC | 0.0426 ± 0.067

Sequence | PBM 8-mer E-score
CCCCCACG | 0.0635 ± 0.0042
ACGATGGA | -0.164 ± 0.01
CTATATAC | 0.204 ± 0.022
CCAGCCTC | -0.148 ± 0.047
GCCACTTA | 0.0747 ± 0.039
AGATAAAC | 0.00083 ± 0.061
AAAAGCGA | 0.147 ± 0.046
ACGATGAT | 0.0729 ± 0.0089
TACTAGTA | 0.25 ± 0.055
AGAAATCT | 0.0669 ± 0.11
AGGATTTG | -0.0789 ± 0.0065
AGTAACAT | 0.294 ± 0.018
AGATAGCA | 0.137 ± 0.011
AATACGCA | 0.286 ± 0.0084
CAGTCTAG | -0.117 ± 0.05
ACGTTAAG | 0.137 ± 0.027
AGGAGGGG | 0.269 ± 0.0072
CTAACCAC | -0.0501 ± 0.043
CTCGCCGC | -0.0225 ± 0.15
GCGCGCTA | 0.235 ± 0.021
TATTCAAA | 0.197 ± 0.036
ATACGCAG | 0.0458 ± 0.043
CTCAATTA | 0.0912 ± 0.079

Sequence | PBM 8-mer E-score
AATCTAAA | 0.0534 ± 0.04
CCCAACCC | 0.204 ± 0.019
ATTTGGCA | -0.0164 ± 0.011
CACGCGGC | 0.299 ± 0.034
CACATGAA | 0.138 ± 0.035
AATATTCT | 0.231 ± 0.057
ATTGTATA | 0.2422 ± 0.0019
CATAATTA | 0.253 ± 0.034
ACCGCACT | -0.193 ± 0.07
CTACTAGA | 0.05 ± 0.076
AATGCTGT | -0.0251 ± 0.073
AATTAGTC | 0.0516 ± 0.035
ACCCCGCC | 0.284 ± 0.099
CGAAACGA | -0.0544 ± 0.031
CATGGCAG | 0.0778 ± 0.016
CCCACCCA | 0.364 ± 0.023
ACATACGA | 0.237 ± 0.049
CATAAAAG | -0.0196 ± 0.1
CATAAAAA | 0.17 ± 0.062
